Only some compounds are listed: those with a hit (about 5.4% of all), similar ones and a draw of the others.
HSF1 inhib – HSF1 inhibitors in luciferase reporter cells, primary screen, cell-based, NIH3T3, luminescence | 0.77% of 300,000 active | activity change, negative = inhibition, % at 7.5 µM (by protocol) | NIH3T3-HGL HSE-luciferase, MG132-induced, luminescence 8 h; hits give low values;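 active = more than half of replicate wells show activity change below -50%, luminescence cut by over half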;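 also: luciferase reports HSF-1 transcriptional activity via heat shock element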
HSF1 activator – HSF-1 activators, primary screen, NIH3T3-HGL cells, MG132 stress, luminescence, single point; 1.7% of 300,000 active; AID 504408, 2011; activation, % at 9 µM; NIH3T3-HGL HSF-1 luciferase reporter, 8 h; 100% = twice DMSO control signal;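 active = mean replicate activation of at least 50% with a set share of replicates each reaching 50%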
NR0B1 inh – DAX1 (NR0B1) inhibitors, primary screen, cell-based, HEK293, Gal4-DAX1, luciferase luminescence; Nuclear receptor subfamily 0 group B member 1 (Homo sapiens), P51843; HEK293 Gal4-DAX1 luciferase reporter; inhibition, % at 6.75 µM; 0.99% of 340,000 active; AID 504766, 2011;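 active = inhibition above the mean over all tested compounds plus 3 SD, cut at about 4.2% in these data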;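 also: inhibition shows as a rise in luminescence from relieved DAX1 repression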
Target sequence (P51843 207-470 limits assumed): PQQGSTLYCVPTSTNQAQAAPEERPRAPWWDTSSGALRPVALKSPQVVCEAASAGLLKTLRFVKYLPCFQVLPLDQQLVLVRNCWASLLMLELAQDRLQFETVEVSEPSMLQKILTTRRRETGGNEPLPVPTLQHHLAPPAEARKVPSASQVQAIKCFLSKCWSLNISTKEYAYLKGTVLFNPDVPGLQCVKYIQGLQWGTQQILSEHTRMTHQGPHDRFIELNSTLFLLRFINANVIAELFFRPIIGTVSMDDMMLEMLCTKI
FXN GAA850 act – FXN promoter activators, primary screen, cell-based, luciferase luminescence, HEK293 lucGAA850 | activation, % at 6 µM | 0.56% of 360,000 active | HEK293 lucGAA850 FXN promoter luciferase reporter, 24 h; percent of 10 µM SAHA response;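 active = activation above the average of all compounds screened plus 3 SD, cutoff fixed separately per campaign, cut at about 7.5% in these data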
AHR act – AHR activators, primary screen, cell-based, luminescence, luciferase reporter, human; Aryl hydrocarbon receptor (Homo sapiens), P35869; AHR-responsive luciferase reporter cells; activation, % at 5 µM; 2.5% of 320,000 active; in the data active = activation above about 47%
Numbers stand for hits; - = inactive; ? = inconclusive; . = no result shown.

SMILES	HSF1 inhib	HSF1 activator	NR0B1 inh	FXN GAA850 act	AHR act
CN(C(=O)c1ccc(S(=O)(=O)N2CCCC2)cc1)C1CCS(=O)(=O)C1 (stereo not given)	-	-	-	-	-
COC1=NC(=C(c2ccccc2)c2ccccc2)OC1=O	.	.	-	-	.
CC1CC(C)CN(C(=O)c2ccc(S(=O)(=O)N3CC(C)CC(C)C3)cc2)C1 (stereo not given)	-	-	-	-	-
Cc1ccc(N=Nc2c(N)nn(-c3ccccc3)c2N)cc1	-	-	-	-	-
O=C(CN1C(=O)NC2(CCCCCC2)C1=O)Nc1ccc(OC(F)(F)F)cc1	.	.	-	-	.
Cc1ccc(C)c(S(=O)(=O)N/N=C/c2ccc(N(C)C)cc2)c1	-	-	-	-	-
CCCOc1ccc2cc(C(=O)NCc3ccccc3)c(=O)oc2c1	-61	-	-	-	-
Cc1ccc(S(=O)(=O)N2CCc3ccccc3C2)cc1C	-	-	-	-	.
CCc1ccccc1N(C(=O)c1snc(C(N)=O)c1N)C(C(=O)NCC1CCCO1)c1ccc(C)o1 (stereo not given)	-	-	-	-	79
COc1cc(CNn2cn[nH]c2=S)cc(Cl)c1OCc1ccc(F)cc1	-	-	-	-	87.3
COc1ccc(NC(=O)CCC(=O)c2cc(C)sc2C)cc1	.	.	-	-	.
Nc1ccc(CNC(=O)OCC2c3ccccc3-c3ccccc32)cc1	-	-	-	-	55
CCCCn1nc(NC(=O)c2cccs2)c2cc3cc(OC)ccc3nc21	-	-	-	-	50.0
CCOc1ccccc1N(CC(=O)NC1CCCCC1)S(=O)(=O)c1ccccc1	-	-	-	-	-
COc1ccc(CC(=O)N2CCc3cc(OC)c(OC)cc3C2O)cc1OC (stereo not given)	-	-	-	-	-
CCOC(CNC(=O)c1cccn2c(=O)c3c(C)c(C)sc3nc12)OCC	-	-	-	-	-
COC(=O)C(Cc1c[nH]c2ccccc12)NC(=O)c1cccc(S(=O)(=O)N2CCCCC2)c1 (stereo not given)	.	.	-	-	-
O=C(CNC(=O)c1ccc([N+](=O)[O-])cc1)c1ccccc1	-	-	-	-	-
COc1ccc(C(=O)Nc2ccc(C)cc2C(=O)c2ccccc2)cc1	-	-	-	-	-
O=c1c(O)c(-c2ccc3c(c2)OCO3)oc2ccccc12	-	-	-	-	69
c1ccn2c(SCc3ccc4c(c3)OCO4)nnc2c1	-65	-	-	-	-
c1coc(-c2ccnc(-n3cccc3)n2)c1	-	-	-	-	-
O=C(CC1c2ccccc2Oc2ccccc21)N1CCN(c2ccccn2)CC1	-	-	-	-	-
S=C(NCc1ccco1)Nc1cc(-c2ccccc2)[nH]n1	-	-	-	-	74
O=C(CN1CCN(C(=O)C2COc3ccccc3O2)CC1)Nc1ccc(F)cc1 (stereo not given)	-	-	.	-	-
SMILES	HSF1 inhib	HSF1 activator	NR0B1 inh	FXN GAA850 act	AHR act
Cc1cccc(C(=O)OCC(=O)c2ccc3c(c2)OCO3)c1O	-	66.3	-	-	-
Cc1cc(=O)[nH]c(Nc2ccc(Cl)cc2)n1	-	-	-	-	-
O=[N+]([O-])c1ccccc1Oc1ccccc1Cl	-	-	-	-	-
Cc1cc(C)nc(Nc2nc(-c3ccccc3)cs2)n1	-	-	-	-	75
Cc1cccc2sc(N(CCN(C)C)C(=O)/C=C/c3cccs3)nc12	-	78.3	-	-	-
CCc1ccc(OCC(=O)N(C)C)c(Br)c1	-	-	5.5	-	-
O=C(CSc1ccc2nnc(-c3ccccc3)n2n1)NCc1ccc2c(c1)OCO2	-	-	-	-	56
CSc1ccc(-c2nnn(Cc3ccccn3)n2)cc1	-	77	-	-	-
COc1ccc(NC(=O)CSc2ccc3c4c(cccc24)C(=O)c2ccccc2-3)cc1	-	59	-	-	-
CC1CCN(CC(=O)NC2CCCCC2)CC1	?	-	4.3	-	-
Cc1c(NC(=O)c2ccc(C(C)(C)C)cc2)cccc1[N+](=O)[O-]	-	72.0	-	-	-
CCOC(=O)C1CCCN(C(=O)c2cc(OC)ccc2Br)CC1 (stereo not given)	.	.	.	-	.
COc1cc(/C=N/n2cnnc2)ccc1OCC(=O)N1CCOCC1	-	-	4.9	-	-

Screening data deposited in PubChem by several laboratories.
